In all, about 10,000 compounds went through this assay and about 25 (0.2%) were called active.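 The calls were made as follows: active = top tenth filtered wells with inhibition above zero that passed visual or statistical confirmation; inactive = the rest, including hits rejected on review.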 The sample as a whole holds a higher share of actives than the screen did. Results with a measured potency or affinity are listed apart.

In PubChem BioAssay AID456 (Sanford-Burnham Center for Chemical Genomics, 2006) one finds inhibition data, which are given here for 30 compounds.

The nature of this test: suppression of endothelial VCAM-1 upregulation – imaging, high-content imaging, pooled HUVEC, TNFa stimulus (AID 456).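 As to inhibition: VCAM-1 immunofluorescence minus red nonspecific channel after plate median normalization.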 Conditions: HUVEC TNFa-induced VCAM-1 surface expression, immunofluorescence imaging;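 compounds screened at 5 µM final in the well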.
For `Cc1cc2ncn(C(=O)c3c(-c4ccccc4)noc3C)c2cc1C`, the inhibition result was “inactive”.
Regarding `COc1cccc(NC(=O)CN2CCN(c3ccccc3F)CC2)c1`, the inhibition result was “inactive”.
Turning to `CC(=O)OCC(=O)[C@@]1(O)[C@H](C)C[C@H]2[C@@H]3CCC4=CC(=O)C=C[C@]4(C)[C@@]3(F)[C@@H](O)C[C@@]21C`, the inhibition entry was “inactive”.
To `Cn1c(=O)c2c(nc(SCCCO)n2Cc2ccccc2Cl)n(C)c1=O` belongs “inactive”.
Take `COc1ccccc1C(=O)Nc1ccc(S(=O)(=O)N2CCCC2)cc1`: the inhibition result was “inactive”.
Regarding `CCOC(=O)CNC(=O)c1c(C)nn(-c2ccccc2)c1Cl`, the inhibition result is “inactive”.
On to `Cc1ccc2nc(C(F)(F)F)c(C#N)c(N)c2c1`, for which the inhibition was 74.6% (active).
`O=S(=O)(c1ccc2ccccc2c1)N1CCCCC1`: the inhibition result is “inactive”.
With `Cc1cc(Br)c(S(=O)(=O)n2nnc3ccccc32)cc1C`, the inhibition entry is “inactive”.
`Cc1nc2ccccn2c(=O)c1CCN1CCC(C(=O)c2ccc(F)cc2)CC1`: the inhibition entry was “inactive”.
As for `Cc1ccc(NC(=O)CCC(=O)O)cc1F`, the inhibition entry is “inactive”.
Take `CCN(CC)C(=O)CSc1nnc([C@@H](N)Cc2ccccc2)o1`: the inhibition result is “inactive”.
Consider `O=C(Nc1ccc(N2CCOCC2)c(Cl)c1)c1ccc(Br)o1`, for which the inhibition entry was “inactive”.
For `Cc1ccc(S(=O)(=O)N2CCCC(c3nnc4n3-c3ccccc3SC4)C2)cc1` (stereo not given), the inhibition entry was “inactive”.
The figure for `CCC(=O)O[C@]1(C(=O)CCl)[C@@H](C)C[C@H]2[C@@H]3CCC4=CC(=O)C=C[C@]4(C)[C@@]3(F)[C@@H](O)C[C@@]21C` is 78.5% (active); for `Cc1ccc2oc(=O)c3cnn(CC(=O)N4CCCCC4C)c3c2c1` (stereo not given) it is “inactive”.
To `CCOC(=O)N1CCC(N2C(=O)c3ccccc3C2Nc2ccccc2C)CC1` (stereo not given) belongs “inactive”.
Turning to `CC(C(=O)N1c2ccc(F)cc2CCC1C)N1C(=O)c2ccccc2C1=O` (stereo not given), the inhibition entry is “inactive”.
Regarding `C=C(Cl)COC(=O)[C@H]1C2C=CC(C2)C1C(=O)O` (stereo not given in full), the inhibition result is “inactive”.
With `C=CCn1c(SCC(=O)NCC2CCCO2)nnc1C1CCCCC1` (stereo not given), the inhibition result is “inactive”.
As to `O=C(/C=C1\NC2(CCCC2)Cc2ccccc21)N1CCOCC1`, the inhibition result is “inactive”.
Regarding `CCC1CCCCN1CCCNC(=O)CC1Oc2ccc(C)cc2NC1=O` (stereo not given), the inhibition entry was “inactive”.
In the case of `CC(=O)Nc1nc(C)c(-c2csc(Nc3ccc(O)cc3)n2)s1`, the inhibition entry is “inactive”.
For `O=C(CCn1c(=O)oc2ccccc21)NCCN1CCOCC1`, the inhibition result is “inactive”.
On to `CCOC(=O)CSc1nc2ccccc2c(=O)n1CCN1CCOCC1`, for which the inhibition result is “inactive”.
To `CCN1C(=O)c2cccc3c(NC(=O)c4ccc5c(c4)OCCO5)ccc1c23` belongs “inactive”.
With `C#CCN1C(=O)C(O)(CC(=O)c2cccc(OC)c2)c2ccccc21` (stereo not given), the inhibition entry is “inactive”.
Consider `O=C(CC(SCCO)c1ccc2c(c1)OCO2)c1ccco1` (stereo not given), for which the inhibition result is “inactive”.
`CCOC(=O)C1CCCN(C(=O)CNS(=O)(=O)c2ccc(Br)s2)C1` (stereo not given): the inhibition result was “inactive”.
Consider `CCn1nnc(NC(=O)c2cc3ccccc3o2)n1`, for which the inhibition result was “inactive”.
